# According to article PMC7819943, “Rice protein-binding microarrays: a tool to detect cis-acting elements near promoter regions in rice”:
# Over roughly 68,000 sequences, “fluorescence intensity (a.u.)” has its median near 9,100; the highest 2% begin near 16,000. The full list was thinned out, with the highest values kept by preference.
# Target: OsWRKY34 (Oryza sativa, UniProt Q0JBA9 1-250)
# Test: protein-binding microarray (RPBM); PBS, 2% BSA, 51.3 ng/ul salmon testes DNA, 50 uM zinc acetate, 200 nM TF, 25 C, 1 h; high values mean tight binding
# Conditions: protein: recombinant; tags: N-terminal polyhistidine and DsRed monomer fusion (pET32a); label: CyDye5-dUTP incorporated in the synthesized complementary strand; 3' TTTTT single-stranded linker to array surface; dsDNA, one strand shown
# Outline: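 Transcription factors were each fused at the N-terminus to a polyhistidine tag plus DsRed and expressed in E. coli BL21-CodonPlus before Ni–NTA purification. Binding to a double-stranded custom Agilent array was carried out with 200 nM protein at 25 °C for 1 h in PBS, 2% BSA, salmon testes DNA and 50 µM zinc acetate. The binding signal is per-feature fluorescence intensity, in arbitrary units, on an Axon 4000B scanner.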
# Chain of OsWRKY34 (Q0JBA9 entry or part of it): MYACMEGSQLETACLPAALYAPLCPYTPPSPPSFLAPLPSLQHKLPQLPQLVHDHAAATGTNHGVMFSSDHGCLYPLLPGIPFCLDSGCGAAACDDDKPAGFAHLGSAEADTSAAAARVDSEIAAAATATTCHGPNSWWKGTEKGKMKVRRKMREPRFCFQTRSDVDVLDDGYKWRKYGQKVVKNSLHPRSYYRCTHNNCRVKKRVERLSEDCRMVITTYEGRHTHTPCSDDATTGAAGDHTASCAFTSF
row,Sequence,binding signal
1,GGTTCTCTTTTCTTTTCTTTTCTTTTCTCCTGGAGTTTTTCGGAGTCACCTAGTGCAG,9120 fluorescence intensity (a.u.)
2,CTTACTACCTCCGTATTTTAGTGTATGATGCCGTTGACTTCGGAGTCACCTAGTGCAG,14500 fluorescence intensity (a.u.)
3,AATTCTATGCCTCGATACATTTTTGGTGTTTATTATGGTTCGGAGTCACCTAGTGCAG,8460 fluorescence intensity (a.u.)
4,TCCACTATGGCCATCCTGATATCTTTGATCGTCTTTTCCACGGAGTCACCTAGTGCAG,17500 fluorescence intensity (a.u.)
5,CCTGTAATACTTTTGTTAATTCGATCCTACTACATCTTTACGGAGTCACCTAGTGCAG,10400 fluorescence intensity (a.u.)
6,TTCTTATTCTGTCGGTTGTGTGGTGGCAGGGCAGTTAATTCGGAGTCACCTAGTGCAG,8630 fluorescence intensity (a.u.)
7,CCCGGCGGCCCGATCACCACCTGCCCGAACACCATCCTCCCGGAGTCACCTAGTGCAG,8530 fluorescence intensity (a.u.)
8,CTCTGTGTTGTTTTTGGCATGTGTTTGATATTTGGAGTTCCGGAGTCACCTAGTGCAG,16600 fluorescence intensity (a.u.)
9,CGTCTCTCCCGATCCGTCCCATCAAAAAGCAACACCAATACGGAGTCACCTAGTGCAG,8530 fluorescence intensity (a.u.)
10,TTCTTCCCAGATCGTGCTTCTCCCACTCGGATCAGCCGCCCGGAGTCACCTAGTGCAG,8110 fluorescence intensity (a.u.)
11,GGTTCAAATTAACTTTTCAATCTTGGCTGTGTTTGGATCCCGGAGTCACCTAGTGCAG,9630 fluorescence intensity (a.u.)
12,CAAATTCTAGACTTTTTGGTGGGTTGCGTGCGAGGGGTGGCGGAGTCACCTAGTGCAG,10500 fluorescence intensity (a.u.)
13,ACACCGCTGACTTTTTAAAACATGTTTTACCGTTCGTCTTCGGAGTCACCTAGTGCAG,13600 fluorescence intensity (a.u.)
14,TAATAAGTGAGACCAAATATTGATTGTGTAGTATATATTTCGGAGTCACCTAGTGCAG,8670 fluorescence intensity (a.u.)
15,ATATCATGTTTATTATCTTGTTATTTTGGATTAAAATATGCGGAGTCACCTAGTGCAG,9720 fluorescence intensity (a.u.)
16,ATCTCCAAAATCAGTTTAACATCGCCTAATCCACGTCGGTCGGAGTCACCTAGTGCAG,8820 fluorescence intensity (a.u.)
17,CATGTTGTTCTGTTTGATGTTGCCCACTACGGTCTTTAGTCGGAGTCACCTAGTGCAG,10900 fluorescence intensity (a.u.)
18,ATGTCTGTATCTGTTATTGTTTCTATTGTGTCTGATCCAACGGAGTCACCTAGTGCAG,8980 fluorescence intensity (a.u.)
19,AACTTTTTCATGTCACTTCACTTTTTTTTGTTAGCAGCCTCGGAGTCACCTAGTGCAG,11200 fluorescence intensity (a.u.)
20,GCGGTGATGACAGACGGGAGAGGGAGGGTTTTTTTTGTTACGGAGTCACCTAGTGCAG,18200 fluorescence intensity (a.u.)
21,ATGCGTGCGCTCAGCCCATTCTGCTTGTATTTTCAGTACACGGAGTCACCTAGTGCAG,11300 fluorescence intensity (a.u.)
22,TTTTTTTCTCCTTTCCTTCTTCTCTCTCTCTCTTTTTTTTCGGAGTCACCTAGTGCAG,8870 fluorescence intensity (a.u.)

row,Sequence,binding signal
1,GGCAACCACGTAATTCCCTCCCTTTTCAGTTACTCATCAACGGAGTCACCTAGTGCAG,9620 fluorescence intensity (a.u.)
2,CCGCATTTTAATGTATGACGTCATTGACTTTTCGATCAACCGGAGTCACCTAGTGCAG,10200 fluorescence intensity (a.u.)
3,CCACTTGTACATATACAACTTGTTTTGTGGGGAGGGGTGTCGGAGTCACCTAGTGCAG,12700 fluorescence intensity (a.u.)
4,ATTTCCAAGCTCTCTTTGCAGTTACTCCTCGGTGTGCTCCCGGAGTCACCTAGTGCAG,8250 fluorescence intensity (a.u.)
5,AATACTACCTCCGTTTTAAAATGTTTGACGCCGTTGATATCGGAGTCACCTAGTGCAG,8440 fluorescence intensity (a.u.)
6,TGGATTTAGGATGTTACTTTGATTTGGGGATTTGGGGTTTCGGAGTCACCTAGTGCAG,17200 fluorescence intensity (a.u.)
7,TCCGTTTTTGTGGTTTTCGATGGATTCCGTCGTCGCCGACCGGAGTCACCTAGTGCAG,9660 fluorescence intensity (a.u.)
8,GACAACGGTCAAATATGTGCTAAAAAGTCAACGGTATCAACGGAGTCACCTAGTGCAG,11600 fluorescence intensity (a.u.)
9,CTCCTCGGGCTAAAAGTGGTAATACGCGTTTCTCAAGCTTCGGAGTCACCTAGTGCAG,9930 fluorescence intensity (a.u.)
10,CCCTCCGTTTCAAAATGTTTGATACCGTTGACTTTTTAGCCGGAGTCACCTAGTGCAG,21200 fluorescence intensity (a.u.)
11,GGTGCTCCGCCTCCCGGGGCAGGGTTTCAAGAGGGTGGGTCGGAGTCACCTAGTGCAG,10700 fluorescence intensity (a.u.)
12,GATGGACATTGTTTGCCATCACCGTCAACGACCGTTGACTCGGAGTCACCTAGTGCAG,12900 fluorescence intensity (a.u.)
13,ACTTTATCTTTGCCGCCGGCCGCCACAACTGCTTCTACGGCGGAGTCACCTAGTGCAG,9180 fluorescence intensity (a.u.)
14,ATTTTGGGACAGAGGTAGCAGTGAACTACACGTACCTTGTCGGAGTCACCTAGTGCAG,21500 fluorescence intensity (a.u.)
15,TTCTATTTTACCTCTCGTCTCTCTCCTCGCGGTCGCTTCTCGGAGTCACCTAGTGCAG,12800 fluorescence intensity (a.u.)
16,TTTGGTTGCTTGCCTTCTTTATCGGCAAAATTTGCTATAGCGGAGTCACCTAGTGCAG,8970 fluorescence intensity (a.u.)
17,CTCTCATCCGATTCCTGCGTTTTTCCTGTGGTTCAATCATCGGAGTCACCTAGTGCAG,17900 fluorescence intensity (a.u.)
18,GGGTGAGTGTGTGTTGTGCGTTGTGAGTGTGTATGTGTTTCGGAGTCACCTAGTGCAG,17200 fluorescence intensity (a.u.)
19,TTACACTTTCTCCTCCATCATGCGCTCATGGCCATCCATTCGGAGTCACCTAGTGCAG,8320 fluorescence intensity (a.u.)
20,TGGTTTTATGTGTGAGTTGGGGTAGTGGCGTTGGTAGGTTCGGAGTCACCTAGTGCAG,11700 fluorescence intensity (a.u.)
21,GCTTTTCTCTTCCTTTTCGCTCGCTCTCAAGGCCCATAACCGGAGTCACCTAGTGCAG,9530 fluorescence intensity (a.u.)
22,GGGAAGACGGTGGGGCGGGGACAGAGGTAGGGGAAGGAGGCGGAGTCACCTAGTGCAG,12600 fluorescence intensity (a.u.)
